# From ChEMBL document CHEMBL4513149, “CO-ADD screening of MMV (CH) - MMV compounds” (2021)
# Results with a measured potency or affinity are listed apart.
# Tests used:
# Staphylococcus aureus = conditions: Concentration 20 uM; ASSAY_TEST Inhibition of Bacterial Growth; detection method Absorption (OD600); MEDIA CAMHB; plate type 384well; NBS; CORNING #3640; time 18 hr
# Escherichia coli = conditions: Concentration 20 uM; ASSAY_TEST Inhibition of Bacterial Growth; detection method Absorption (OD600); MEDIA CAMHB; plate type 384well; NBS; CORNING #3640; time 18 hr
Structure (SMILES),Inhibition (Staphylococcus aureus) [%],Inhibition (Escherichia coli) [%]
COC(=O)c1cccc2oc(-c3cccc(OC)c3NC(=O)c3cc(-c4ccccc4)on3)nc12,11.44,4.98
COc1ccc(-c2cnc3ccc(N4CCCC4)nn23)cc1OC,12.67,7.3
O=C1COCc2ccc(Br)cc2N1Cc1ccc(C(F)(F)F)cc1,12.84,10.17
Cc1cc(C(=O)Nc2cnn(Cc3ccc(Cl)cc3Cl)c2)no1,4.82,8.52
Cc1ccc(NC(=O)CC2COc3ccccc3O2)cc1Cl (stereo unspecified),15.28,6.03
COc1ccc(S(=O)(=O)Nc2ccc(CN3CCN(C(=O)c4cccc(C#N)c4)CC3)cc2)cc1,1.42,-0.19
Nc1ncc(Br)cc1-c1nc2cc(Cl)cnc2[nH]1,26.53,12.85
COc1cccn2c(C(=O)N3CCCCC3)c(C(F)(F)F)nc12,18.98,-2.18
Cc1ccccc1CN1CCC(O)(c2ccc(Cl)c(C(F)(F)F)c2)CC1,17.37,4.77
COc1ccc(-c2nc(-c3cccc(NC(=O)Cc4ccc(F)cc4)c3)no2)cc1OC,22.17,8.52
CCOc1ccc2cc(-c3nn(CC4CCN(C)CC4)c4ncnc(N)c34)ccc2c1.Cl,18.54,8.02
C[C@H](c1ccc2c(c1)CCCC2)N(C)c1ncc2c(N)nc(N)nc2n1,64.04,11.2
NS(=O)(=O)c1cccc(-c2ccc3ncc(N4CCOCC4)nc3c2)c1,16.94,14.17
